{"source": "PubChem BioAssay (Tox21)", "note": "Values without a mark were called inactive. Activity calls are given as the source filed them. Calls come from the whole dose curve; as a rule, active = well fitted curve in the direction sought with a large enough effect in the repeat runs; inconclusive = weak or mixed curves; inactive = flat fitted curve, though single readings scatter. % is set by controls: 0 for no effect and ±100 for the full control effect; potency is the fitted concentration of half-maximal effect; tags give direction and shape of the fitted curve or compound fluorescence and quenching.", "data": [{"assay": "qHTS assay to test for compound auto fluorescence at 590 nm (red) in HEK293 cell free culture (AID 720683)", "conditions": "cell-free medium autofluorescence, Ex540/Em590 red; series mostly up to 91.3 µM; fluorescence, % of fluorescent control: at the top concentration", "method_in_brief": "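Cell-free wells of DMEM with 10% FBS received compound, and intrinsic fluorescence was read at excitation/emission 540/590 nm. Values expressed as equivalence to Rose Bengal sodium.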", "values": [{"smiles": "O=C(O)[C@H](O)[C@@H](O)[C@H](O[C@@H]1O[C@H](CO)[C@H](O)[C@H](O)[C@H]1O)[C@H](O)CO", "fluorescence, % of fluorescent control": "-0.292% [at 18.6 µM]"}, {"smiles": "Cc1c2ccccc2c(C)c2c1ccc1ccccc12", "Potency": "inactive"}, {"smiles": "NC[C@H]1O[C@H](O[C@H]2[C@H](O[C@@H]3O[C@H](CO)[C@@H](O)[C@H]3O)C(O)[C@H](N)C[C@@H]2N)[C@H](N)[C@@H](O)[C@@H]1O", "note": "(some centres undefined)", "fluorescence, % of fluorescent control": "0.335% [at 18.6 µM]"}, {"smiles": "O=C(O)Cc1ccccc1Nc1c(Cl)cccc1Cl", "Potency": "inactive"}, {"smiles": "CC(C)CCCCCOC(=O)CCS", "fluorescence, % of fluorescent control": "-0.0451%"}, {"smiles": "COc1cc(/C=C/c2ccccc2)oc(=O)c1", "fluorescence, % of fluorescent control": "-0.148% [at 95.7 µM]"}, {"smiles": "CCO[Si](OCC)(OCC)OCC", "fluorescence, % of fluorescent control": "-0.164% [at 95.7 µM]"}, {"smiles": "CCCCC(CC)COC(=O)CCCCC(=O)OCc1ccccc1", "note": "(centres undefined)", "fluorescence, % of fluorescent control": "-0.388%"}, {"smiles": "CC(=O)c1ccc(C(C)=O)cc1", "fluorescence, % of fluorescent control": "-0.168% [at 95.7 µM]"}, {"smiles": "Cc1ccc(C(=O)O)cc1", "fluorescence, % of fluorescent control": "-0.233% [at 95.7 µM]"}, {"smiles": "CCC(CC)(CC(=O)Nc1cccc(/C=C/c2nc(C3CCC3)cs2)c1)C(=O)O", "fluorescence, % of fluorescent control": "0.0284% [at 46 µM]"}, {"smiles": "C=CC(=O)Nc1cc2c(Nc3ccc(F)c(Cl)c3)ncnc2cc1OCCCN1CCOCC1", "fluorescence, % of fluorescent control": "-0.526% [at 46 µM]"}, {"smiles": "CCN(CC)c1ccc2c(-c3ccc(S(=O)(=O)O)cc3S(=O)(=O)[O-])c3ccc(=[N+](CC)CC)cc-3oc2c1", "Potency": "794 nM [fluorescent] (active)"}, {"smiles": "Cc1cccc2cccnc12", "fluorescence, % of fluorescent control": "-0.0496%"}, {"smiles": "O=S(=O)(O)c1ccc(Nc2nc(Nc3ccc(/C=C/c4ccc(Nc5nc(Nc6ccc(S(=O)(=O)O)cc6)nc(N(CCO)CCO)n5)cc4S(=O)(=O)O)c(S(=O)(=O)O)c3)nc(N(CCO)CCO)n2)cc1", "fluorescence, % of fluorescent control": "-0.0346%"}, {"smiles": "CC(C)(C)CC(C)(C)c1ccc(Nc2ccc(C(C)(C)CC(C)(C)C)cc2)cc1", "fluorescence, % of fluorescent control": "0.0404% [at 3.72 µM]"}, {"smiles": "CC(C)=CCC1=C(O)c2ccccc2C(=O)C1=O", "fluorescence, % of fluorescent control": "-0.0689%"}, {"smiles": "ClCCl", "fluorescence, % of fluorescent control": "-0.0102%"}, {"smiles": "CCCCNS(=O)(=O)c1ccc(C)cc1", "fluorescence, % of fluorescent control": "-0.0061%"}, {"smiles": "C=C(CC)C(=O)c1ccc(OCC(=O)O)c(Cl)c1Cl", "Potency": "inactive"}, {"smiles": "CCC(COC(=O)CCS)(COC(=O)CCS)COC(=O)CCS", "fluorescence, % of fluorescent control": "0.304%"}, {"smiles": "O=C(O)c1cccc(C(F)(F)F)c1", "fluorescence, % of fluorescent control": "-0.513%"}, {"smiles": "O=C(O)CCN(C1(C(=O)NO)CCCC1)S(=O)(=O)c1ccc(Oc2ccc(F)cc2)cc1", "fluorescence, % of fluorescent control": "0.178%"}, {"smiles": "Nc1ccc(C(=O)O)c(O)c1", "fluorescence, % of fluorescent control": "-0.0785% [at 46 µM]"}, {"smiles": "C[C@H]1NCc2cc(-c3ccc4c(=O)c(C(=O)O)cn(C5CC5)c4c3OC(F)F)ccc21", "fluorescence, % of fluorescent control": "0.0073% [at 46 µM]"}, {"smiles": "O=[N+]([O-])c1ccc(O)cc1C(F)(F)F", "fluorescence, % of fluorescent control": "-0.797%"}, {"smiles": "COC(=O)Nc1nc2ccc(C(=O)c3ccccc3)cc2[nH]1", "fluorescence, % of fluorescent control": "0.0057% [at 18.6 µM]"}, {"smiles": "CC1=Nc2ccccc2C1(C)C", "fluorescence, % of fluorescent control": "0.0049%"}, {"smiles": "CCCCC(CC)CN1CN(CC(CC)CCCC)CC(C)(N)C1", "note": "(centres undefined)", "fluorescence, % of fluorescent control": "-0.232% [at 18.6 µM]"}]}, {"assay": "qHTS assay to test for compound auto fluorescence at 590 nm (red) in HepG2 cell free culture (AID 720684)", "conditions": "cell-free medium autofluorescence, red 540/590 nm; series mostly up to 91.3 µM; fluorescence, % of Rose Bengal: at the top concentration", "method_in_brief": "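Compound was pinned into wells holding MEM with 10% FBS and no cells, and red fluorescence was read at Ex/Em 540/590 nm. Signal is expressed as auto fluorescence equivalency relative to Rose Bengal sodium.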", "values": [{"smiles": "O=C(O)[C@H](O)[C@@H](O)[C@H](O[C@@H]1O[C@H](CO)[C@H](O)[C@H](O)[C@H]1O)[C@H](O)CO", "fluorescence, % of Rose Bengal": "0.117% [at 18.6 µM]"}, {"smiles": "Cc1c2ccccc2c(C)c2c1ccc1ccccc12", "Potency": "inactive"}, {"smiles": "NC[C@H]1O[C@H](O[C@H]2[C@H](O[C@@H]3O[C@H](CO)[C@@H](O)[C@H]3O)C(O)[C@H](N)C[C@@H]2N)[C@H](N)[C@@H](O)[C@@H]1O", "note": "(some centres undefined)", "fluorescence, % of Rose Bengal": "-0.0591% [at 18.6 µM]"}, {"smiles": "CC(C)CCCCCOC(=O)CCS", "fluorescence, % of Rose Bengal": "0.0634%"}, {"smiles": "COc1cc(/C=C/c2ccccc2)oc(=O)c1", "fluorescence, % of Rose Bengal": "0.0023% [at 95.7 µM]"}, {"smiles": "CCO[Si](OCC)(OCC)OCC", "fluorescence, % of Rose Bengal": "0.0169% [at 95.7 µM]"}, {"smiles": "CCCCC(CC)COC(=O)CCCCC(=O)OCc1ccccc1", "note": "(centres undefined)", "fluorescence, % of Rose Bengal": "-0.0987%"}, {"smiles": "NC(=S)NC(N)=S", "fluorescence, % of Rose Bengal": "0.109%"}, {"smiles": "CC(=O)c1ccc(C(C)=O)cc1", "fluorescence, % of Rose Bengal": "-0.004% [at 95.7 µM]"}, {"smiles": "Cc1ccc(C(=O)O)cc1", "fluorescence, % of Rose Bengal": "-0.0301% [at 95.7 µM]"}, {"smiles": "CCC(CC)(CC(=O)Nc1cccc(/C=C/c2nc(C3CCC3)cs2)c1)C(=O)O", "fluorescence, % of Rose Bengal": "0.0444% [at 46 µM]"}, {"smiles": "CCOC(=O)NNc1ccc(N(CC)CC(C)O)nn1", "note": "(centres undefined)", "fluorescence, % of Rose Bengal": "-0.0201% [at 46 µM]"}, {"smiles": "C=CC(=O)Nc1cc2c(Nc3ccc(F)c(Cl)c3)ncnc2cc1OCCCN1CCOCC1", "fluorescence, % of Rose Bengal": "0.0955% [at 46 µM]"}, {"smiles": "CCN(CC)c1ccc2c(-c3ccc(S(=O)(=O)O)cc3S(=O)(=O)[O-])c3ccc(=[N+](CC)CC)cc-3oc2c1", "Potency": "355 nM [fluorescent] (active)"}, {"smiles": "Cc1cccc2cccnc12", "fluorescence, % of Rose Bengal": "-0.343%"}, {"smiles": "O=S(=O)(O)c1ccc(Nc2nc(Nc3ccc(/C=C/c4ccc(Nc5nc(Nc6ccc(S(=O)(=O)O)cc6)nc(N(CCO)CCO)n5)cc4S(=O)(=O)O)c(S(=O)(=O)O)c3)nc(N(CCO)CCO)n2)cc1", "fluorescence, % of Rose Bengal": "0.0206%"}, {"smiles": "CC(C)(C)CC(C)(C)c1ccc(Nc2ccc(C(C)(C)CC(C)(C)C)cc2)cc1", "fluorescence, % of Rose Bengal": "0.189% [at 3.72 µM]"}, {"smiles": "ClCCl", "fluorescence, % of Rose Bengal": "-0.375%"}, {"smiles": "CCCCNS(=O)(=O)c1ccc(C)cc1", "fluorescence, % of Rose Bengal": "-0.0424%"}, {"smiles": "CC(CO)Oc1ccccc1", "note": "(centres undefined)", "fluorescence, % of Rose Bengal": "-0.0785% [at 95.7 µM]"}, {"smiles": "C=C(CC)C(=O)c1ccc(OCC(=O)O)c(Cl)c1Cl", "Potency": "inactive"}, {"smiles": "CCC(COC(=O)CCS)(COC(=O)CCS)COC(=O)CCS", "fluorescence, % of Rose Bengal": "0.0739%"}, {"smiles": "O=C(O)CCN(C1(C(=O)NO)CCCC1)S(=O)(=O)c1ccc(Oc2ccc(F)cc2)cc1", "fluorescence, % of Rose Bengal": "0.0098%"}, {"smiles": "Nc1ccc(C(=O)O)c(O)c1", "fluorescence, % of Rose Bengal": "0.0902% [at 46 µM]"}, {"smiles": "C[C@H]1NCc2cc(-c3ccc4c(=O)c(C(=O)O)cn(C5CC5)c4c3OC(F)F)ccc21", "fluorescence, % of Rose Bengal": "-0.0009% [at 46 µM]"}, {"smiles": "O=C(Oc1ccccc1)Oc1ccccc1", "fluorescence, % of Rose Bengal": "0.0727%"}, {"smiles": "O=[N+]([O-])c1ccc(O)cc1C(F)(F)F", "fluorescence, % of Rose Bengal": "-0.307%"}, {"smiles": "O=C(O)c1cc(=O)c2ccccc2o1", "fluorescence, % of Rose Bengal": "0.0686% [at 46 µM]"}, {"smiles": "CC1=Nc2ccccc2C1(C)C", "fluorescence, % of Rose Bengal": "-0.0808%"}, {"smiles": "CCCCC(CC)CN1CN(CC(CC)CCCC)CC(C)(N)C1", "note": "(centres undefined)", "fluorescence, % of Rose Bengal": "0.0615% [at 18.6 µM]"}]}]}
